According to PubChem BioAssay (Tox21):
Values without a mark were called inactive. Calls come from the whole dose curve; as a rule, active = well fitted cell-killing curve with a large enough effect in the repeat runs; inconclusive = weak or mixed curves, or effect the other way; inactive = flat fitted curve, though single readings scatter.

assay: qHTS assay to identify small molecule HDAC inhibitors - cell viability counter screen (AID 1259365); conditions: HCT-116 viability, CellTiter-Glo ATP luminescence, 2 h; series mostly up to 92.4 µM; activity change, negative = cytotoxicity: at the top concentration; note: nearly all actives have a fitted effect of over 50% in size
Source text: U.S. Tox21 Program National Center for Advancing Translational Sciences [NCATS] NIH Chemical Genomics Center [NCGC] U.S. Environmental Protection Agency [EPA] National Institutes of Environmental Health Sciences [NIEHS] National Toxicology Program [NTP] U.S. Food and Drug Administration [FDA] Tox21 Assay Overview: Histone deacetylases (HDACs) are a group of epigenetic enzymes that regulate gene expression by histone deacetylation. HDACs are capable of introducing epigenetic modifications and such aberrations contribute to the onset and progression of several human diseases, thus making HDACs a popular therapeutic target. For identifying endogenous class I/II HDAC inhibitors a homogenous, luminogenic HDAC I/II cell based assay was used to measure the relative activity of class I and II HDACs from cells. Wild type HCT-116 cells were used to screen Tox21 compound libraries for identifying class I/II HDAC inhibitors.
Tox21 Assay Protocol Summary: HCT-116 cells were dispensed at 1,500 per well in 5uL of culture medium into white solid bottom 1536-well plates (Greiner Bio-One, Monroe, NC) using a Multidrop Combi (Thermo Scientific, Waltham, MA) dispenser. The assay plates were incubated at 37 C and 5% CO2 for an overnight, and then 23nL of compounds dissolved in DMSO and positive control were transferred using a Pintool station (Wako, San Diego, CA). The assay plates were incubated at 37C and 5% CO2 for 2hr. After compound treatment, 4uL of CellTiter-Glo reagent (Promega Corporation, Madison, WI) was added to each well of the assay plates using Flying Reagent Dispenser (FRD, Aurora Discovery, San Diego, CA) and incubated the assay plates at room temperature for 30min. The luminescence signal was quantified using a ViewLux plate reader (Perkin Elmer, Shelton, CT).
% is set by controls: 0 for no effect and ±100 for the full control effect.

Row | SMILES | activity change, negative = cytotoxicity
1 | CC(C)(C)c1cc(CCC(=O)OCCSCCOC(=O)CCc2cc(C(C)(C)C)c(O)c(C(C)(C)C)c2)cc(C(C)(C)C)c1O | 0.494% [at 42.5 µM]
2 | O=C1c2ccccc2C(=O)c2c(Cl)cccc21 | -0.0943% [at 42.5 µM]
3 | CC/C=C\C/C=C\C/C=C\CCCCCCCC(=O)OC | 0.892%
4 | CN1CCN(CCCN2c3ccccc3Sc3ccc(C(F)(F)F)cc32)CC1 | -15.3% [at 42.5 µM]
5 | COCCC(=O)OC | -0.266%
6 | O=C1CCC(=O)N1 | -6.26%
7 | Cc1cccc2c1ccc1ccccc12 | 5.31%
8 | CCNc1nc(NC(C)(C)C)nc(OC)n1 | 4.26%
9 | Cc1cc(Br)ccc1NC(=O)CCl | 6.21%
10 | COc1cc(C(C)C)ccc1C | 0.521% [at 19 µM]
11 | CCOC=C(C(=O)OCC)C(=O)OCC | 0.337%
12 | Oc1ccc2c(c1)CCC2 | 8.33%
13 | Cc1cc(C)c(O)c(C(C)(C)C)c1 | 7.78%
14 | CCN(CC)c1ccc(N=Nc2ccccc2)cc1 | -6.85%
15 | CCCCCCCCCCCC(=O)Cl | 4.93%
16 | C=Cc1ccc(O)c(OC)c1 | 0.168%
17 | Nc1cc([N+](=O)[O-])cc(Cl)c1O | 0.534%
18 | CSc1nnc(C(C)(C)C)c(=O)[nH]1 | 2.08%
19 | Clc1nc(C(Cl)(Cl)Cl)c(Cl)c(Cl)c1Cl | -12.5%
20 | CC(C)=NNC(N)=S | -0.894%

Row | SMILES | activity change, negative = cytotoxicity
21 | SC1CCCCC1 | 3.07%
22 | CC(O)(c1ccc(Cl)cc1)c1ccc(Cl)cc1 | -11.4%
23 | CCc1c(C)cc(N)c(CC)c1N | 2.36%
24 | C/C(=C\c1ccc(C(=O)O)cc1)c1ccc2c(c1)C(C)(C)CCC2(C)C | 7.13% [at 42.5 µM]
25 | CCOC(=O)[C@H](C)O | 3.23%
26 | Cc1ccc(C2OC[C@@H]3OC(c4ccc(C)cc4)O[C@H]([C@H](O)CO)[C@@H]3O2)cc1 (stereo not given in full) | 0.329%
27 | CCCCCc1ccc(O)cc1 | 0.205%
28 | NC(=O)c1ccccc1Cl | 2.93%
29 | C/C=C/C(=O)OCC(C)C | 1.19%
30 | CC(C)=CCC[C@H](C)CC=O | 4.7%
31 | Cc1ccc2n[nH]nc2c1 | -4.94%
32 | C=COCCCC | -3.79%
33 | C=CC(=O)OCC(Br)CBr (stereo not given) | 2.56%
34 | [Cl][Sc]([Cl])[Cl] | -0.0994%
35 | CCC1(C)C(=O)N(Cl)C(=O)N1Cl (stereo not given) | 0.498%
36 | C=CCc1cc(S(=O)(=O)c2ccc(O)c(CC=C)c2)ccc1O | 12.6%
37 | O=c1[nH]cccc1O | 2.32%
38 | O=C(Nc1ccc([N+](=O)[O-])cc1)Nc1ccc([N+](=O)[O-])cc1 (tested in a mixture with another compound) | -7.93% [at 42.5 µM]
39 | CCOC(=O)OC(=O)OCC | 5.95%
40 | CCCCCCCCSCc1cc(C)c(O)c(CSCCCCCCCC)c1 | -2.55%
